Bioassay records as filed in PubChem.
DT40 TDP1 no CPT: qHTS for Inhibitors of human tyrosyl-DNA phosphodiesterase 1 (TDP1): qHTS in cells in absence of CPT | DT40 Tdp1-/- hTDP1 cells, no CPT, ATP luminescence, 48 h | Potency, µM (highest dose often 46.2 µM), for inactives: at the highest dose activity change, negative = growth inhibition, hits mostly inhibitors | 420,000 tested, 15% active; further: potency means the concentration at half of the fitted maximal effect; on the % scale 0 is the no-effect control and ±100 the full control effect; nearly all actives have a fitted effect of over 55% in size
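DT40 Tdp1-/-;hTDP1 cells, no CPT (DMSO vehicle only), 400 cells/well; compounds pin-transferred; ≥48 hr, 37 °C; CellTiter-Glo 30 min RT dark, luminescence read.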
D3 antag: antagonists of human D3 dopamine receptor | max response, negative = inhibition, % | P35462 | D3R cells, DiscoveRx beta-arrestin luminescence, antagonist mode; stronger effect = lower value | 360,000 tested, 2.5% active; in the data active means max response below about -50%; inconclusive means no clear call, values can overlap the other calls; further: on the % scale 0 is the no-effect control and ±100 the full control effect
Target sequence (P35462 whole entry, looked up): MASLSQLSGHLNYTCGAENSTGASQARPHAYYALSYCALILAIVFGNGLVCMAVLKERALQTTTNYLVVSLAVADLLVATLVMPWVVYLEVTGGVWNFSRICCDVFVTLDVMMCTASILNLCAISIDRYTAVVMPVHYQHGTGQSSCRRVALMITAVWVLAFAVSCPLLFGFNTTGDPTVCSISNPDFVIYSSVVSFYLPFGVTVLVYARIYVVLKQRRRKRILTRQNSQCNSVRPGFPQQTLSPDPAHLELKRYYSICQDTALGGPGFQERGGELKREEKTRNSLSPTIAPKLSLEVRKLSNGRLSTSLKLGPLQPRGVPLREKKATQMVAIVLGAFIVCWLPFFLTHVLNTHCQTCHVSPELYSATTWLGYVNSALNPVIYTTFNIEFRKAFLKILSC
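Cells expressing the human receptor were seeded at 1500 cells/well, incubated overnight at 37 degrees C in 5% CO2, then exposed to library compounds with dopamine controls for 90 minutes at 37 degrees C before luminescent detection.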
ClpP mod: qHTS Assay for Activators of ClpP; ATP-dependent Clp protease proteolytic subunit (Bacillus subtilis (strain 168)), P80244; purified B. subtilis ClpP, FRET peptide cleavage, 20 min; Potency, µM (series often up to 57.5 µM), for inactives: at the highest dose activity change, negative = active; 340,000 tested, 1.9% active; AID 651965, 2013; active means well fitted falling curve with a large enough effect; inconclusive means small, poorly fitted or top-dose-only effect; inactive means no such curve, though single readings can be large or run the other way; further: potency means the concentration at half of the fitted maximal effect; the source files actives as falling curves though it sought activators and does not explain the sign; nearly all actives have a fitted effect of over 65% in size
Target sequence (P80244 whole entry, looked up): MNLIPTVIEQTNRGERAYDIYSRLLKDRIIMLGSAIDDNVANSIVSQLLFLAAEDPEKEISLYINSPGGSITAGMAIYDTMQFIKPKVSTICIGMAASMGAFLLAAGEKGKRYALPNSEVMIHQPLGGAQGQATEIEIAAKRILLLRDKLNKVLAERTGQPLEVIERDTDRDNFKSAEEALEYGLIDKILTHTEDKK
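Purified B. subtilis ClpP, 10 microg/mL final in Tris/HCl pH8 with KCl, BSA, glycerol and Tween-20, cleaved an Abz/nitrotyrosine-quenched decapeptide. Fluorescence (ex 320, em 430) was read at 0 and 20 min at room temperature. Delta was normalized to 5.8 microM ADEP and DMSO/no-enzyme controls.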
DRD3 agonist: activates the human D3 dopamine receptor; max activation, %; P35462; 410,000 tested, 0.58% active; D3R DiscoveRx beta-arrestin cells, luminescence, 90 min; in the data active means max activation above about 30%; further: 0% is about no effect
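Cells at 1500/well, incubated overnight, then treated with pinned compounds (dopamine as control) for 90 min at 37 degrees C. DiscoveRx reagent added for 30 - 60 minutes at room temperature; luminescence read.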
IL-1B inflam inh: inflammasome signaling inhibition, IL-1 beta readout | THP-1 LPS/ATP IL-1B secretion, AlphaLISA, 16 h; stronger effect = lower value | activity change, % at 57.5 µM | 360,000 tested, 4.7% active | AID 743279; in the data active means activity change below about -50%; inconclusive means mostly about -30% to -49%; further: on the % scale 0 is the no-effect control and ±100 the full control effect
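THP-1 cells pretreated 1 hr with compounds (up to 57.5 uM final), then stimulated with LPS (250 ng/mL final) plus ATP (1.25 mM final); secreted IL-1B measured by AlphaLISA after 16 hr, decreased signal indicating inhibition.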
DT40 TDP1 CPT: DT40-hTDP1 cell growth loss with CPT; AID 686979; chicken DT40 Tdp1-/-;hTDP1 cells + 20 nM CPT, ATP luminescence, 48 h; 420,000 tested, 12% active; Potency, µM (top dose mostly 46.2 µM), without a hit: at the highest dose activity change, negative = growth inhibition, usual class: inhibitors; further: potency means the concentration at half of the fitted maximal effect; on the % scale 0 is the no-effect control and ±100 the full control effect; nearly all actives have a fitted effect of over 55% in size
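Chicken DT40 Tdp1-/- cells complemented with human TDP1, 400 cells/well, exposed to compounds plus 20 nM camptothecin for at least 48 h at 37 C; viability read as ATP content by CellTiter-Glo luminescence.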
The depositor's hits bear a star; i = inactive; ? = inconclusive; . = no result shown; [ ] = another dose, or the depositor's remark. Sampled rows, rich in hits. Any-hit rate of the full collection: about 21%. Unless noted, the call rests on the fitted dose curve; in most records, active means well fitted inhibition curve with a large enough effect; inconclusive means small, poorly fitted or top-dose-only effect; inactive means flat fitted curve, though single readings scatter.

SMILES | DT40 TDP1 no CPT | D3 antag | ClpP mod | DRD3 agonist | IL-1B inflam inh | DT40 TDP1 CPT
Cc1ccc(NC(=O)COC(=O)c2nn(-c3ccc(Cl)cc3)cc2O)cc1 | ? | 6 | -1% | -10 | -1 | -22%
C=CCn1c(SCC(=O)Nc2ccc(-c3nc4ccc(C)cc4s3)cc2)nnc1-c1ccncc1 | -6% | -8 | 3.5µM* | 0 | 15 | -6%
COc1cccc(C(=O)Oc2ccc3ccc(=O)oc3c2)c1 | -8% | -8 | 5% | -1 | -1 | 3%
COc1ccc(CN2CCCC(C(=O)N3CCCCC3)C2)cc1OC (stereo not drawn) | -3% | -4 | 1% | -18 | -3 | -4%
CC(OC(=O)CCC(=O)c1cccs1)C(=O)NC1CCCCC1C (stereo not drawn) | 5% | -7 | -3% | -2 | -24 | -22%
CCOC(=O)c1ccc(NC(=O)CSc2nc3c(c(=O)n2-c2ccccc2OC)SCC3)cc1 | 12µM* | 19 | -16% | -1 | 2 | ?
CC1CCN(c2ncnc3ccccc23)CC1 | 23µM* | 14 | 1% | 2 | -27 | 13µM*
NC(=O)CSc1nnnn1-c1cccc(O)c1 | -13% | . | -2% | 9 | . | -4%
CCC1CCCCN1Cc1nc2c(c(=O)n(C)c(=O)n2C)n1CCC(C)C (stereo not drawn) | 15µM* | 17 | 1% | 1 | 20 | 16µM*
O=C(Cn1c(=O)[nH]c2ccccc2c1=O)Nc1ccc2c(c1)OCO2 | 1% | 3 | -8% | -2 | 0 | -1%
O=C(O)c1ccccc1NCc1ccncc1 | 11% | -20 | 14µM* | -1 | 42 | -2%
CC(C)CCn1c(SCc2cccc(F)c2)nc2ccsc2c1=O | ? | . | -1% | 11 | . | ?
C=CC[C@@H](CC(=O)N(CCO)Cc1ccccc1)C(=O)N[C@H](COC(=O)[C@@H](CC=C)CC(=O)OC(C)(C)C)Cc1c[nH]c2ccccc12 | 23µM* | 37 | 1% | 0 | -56* | 18µM*
Cc1cccc(OCCn2c(-c3ccc(Cl)cc3)nc3ccccc3c2=O)c1 | 0% | . | -5% | -15 | . | -10%
COc1ccc(C(C(=O)NC2CCCCC2)N(Cc2cccs2)C(=O)Cc2c[nH]c3ccccc23)cc1OC (stereo not drawn) | 21µM* | 28 | 3% | 2 | ? | 13µM*
CCOC(=O)C1=C(CNCc2ccc(C)cc2)NC(=O)NC1c1cc(C)ccc1C (stereo not drawn) | ? | 22 | -1% | 23 | 7 | 20µM*
Cc1cc(=O)n2[nH]c(N)c(N=Nc3ccccc3F)c2n1 | 16µM* | -18 | 0% | 2 | 10 | ?
COc1cc(OC)cc(C(=O)NNC(=O)c2ccccn2)c1 | 6.5µM* | 1 | . | 3 | 146 | 2.9µM*
Cc1nc(OCC(C)C)c2sc3nc4c(cc3c2n1)COC(C)(C)C4 | 21µM* | -19 | . | 6 | -26 | ?
CN(C)c1ccc(-c2ccnc3c2CC(C)(C(=O)NCCc2ccccc2)O3)cc1 (stereo not drawn) | ? | -8 | 5% | -4 | -18 | 29µM*
O=C(O)c1[nH]c2ccc([N+](=O)[O-])cc2c1-c1ccccc1 | 5% | -3 | -1% | 2 | 17 | -8%
O=C(c1ccc([N+](=O)[O-])cc1)N(Cc1ccccc1)c1ccccn1 | -17% | -55* | . | -16 | -9 | 20%
Cc1ccc2nc(-c3ccccc3)cc(C(=O)NCCCn3ccnc3)c2c1 | -18% | -20 | 16µM* | 0 | ? | -18%
CCOc1ccc(-n2cc(-c3ccccc3)c3c(N4CCC(C)CC4)ncnc32)cc1 | ? | . | ? | 10 | . | ?
O=C(NCC(c1cccs1)N1CCOCC1)c1ccc(Cl)nc1 (stereo not drawn) | 16% | 9 | 0% | 5 | 29 | -9%
SMILES | DT40 TDP1 no CPT | D3 antag | ClpP mod | DRD3 agonist | IL-1B inflam inh | DT40 TDP1 CPT
Cc1cccc(NC(=O)c2ccc(CNS(=O)(=O)c3ccc4c(c3)C(C)(C)C(=O)N4C)cc2)c1 | 12µM* | . | -3% | 2 | . | 21µM*
Cc1ccc(C(=O)COC(=O)c2cc(-c3ccc(Cl)cc3)nc3ccccc23)cc1 | 21µM* | . | -9% | -16 | . | 10µM*
CC(=O)c1ccc(N2CCN(C(=O)c3cc(-c4ccncc4)nc4ccc(Br)cc34)CC2)cc1 | 21µM* | 58 | -4% | 21 | i | 21µM*
CC(=O)Nc1ccc(NC(=O)CSCc2ccccc2Cl)cc1 | -25% | -4 | . | -12 | -2 | 3%
COc1ccc(-c2nnc(Nc3nc4c(OC)cccc4s3)o2)cc1 | 18µM* | -9 | 40µM* | -3 | 104 | 5.2µM*
C/C(Cl)=C\Cn1c(O)c(N=NC(N)=S)c2ccccc21 | 3.7µM* | ? | . | -10 | -5 | 4.1µM*
CC(C)(C)OC(=O)N1CCC(c2c(C(=O)Nc3ccc4c(c3)OCCO4)cnn2-c2ccccc2)CC1 | 18µM* | . | 1% | 7 | . | 23µM*
Cn1c(=O)c2sccc2n2c(CCCC(=O)NCCc3ccccc3)nnc12 | -4% | -9 | 0% | 1 | -7 | -7%
Cc1cc2oc(=O)cc(CN3CCCC3)c2cc1Cl | -27% | ? | -5% | -8 | 23 | -25%
CCn1c(C)c(C)c2cc(C(=O)NCCCN3CCCCC3C)ccc21 (stereo not drawn) | -13% | -16 | -17% | -10 | ? | ?
CCCSc1ncc(Cl)c(C(=O)Nc2c(C(=O)c3ccc(C)cc3)oc3ccccc23)n1 | 0% | . | 0% | 3 | . | -3%
Cn1c(=O)c2cc(NC(=O)NCc3ccc(F)cc3)ccc2n1Cc1cccc(C(F)(F)F)c1 | 15µM* | 29 | 5% | 9 | -1 | 21µM*
O=C(N/N=C/c1ccccn1)c1cc(-c2ccc3ccccc3c2)n[nH]1 | ? | 19 | 22µM* | 26 | 34 | ?
CC(=O)N1c2ccc(S(=O)(=O)N3CCC(C(=O)N4CCCC(C)C4)CC3)cc2CC1C (stereo not drawn) | ? | 16 | -1% | 9 | 1 | 21µM*
